From PubChem BioAssay (NCATS)
Several values for one entry are separate records, joined by “and”; a condition that tells them apart may be missing. Identical values can stand only once. Results filed as inconclusive are left out. Activity calls are given as the source filed them. Unless noted, the call rests on the fitted dose curve; in most records, active means well fitted curve in the direction sought with a large enough effect; inconclusive means small, poorly fitted or top-dose-only effect, or another doubt; inactive means no such curve, though single readings can be large; an effect the other way counts as inactive or inconclusive.

Assays:
[1] = target: Cellular tumor antigen p53 (Homo sapiens) (UniProt P04637); test: Primary qHTS for small molecule compounds that upregulate eGFP-tagged delta133p53alpha (in N-terminal) cells. (AID 2060322); settings: NCI-H358 eGFP-delta133p53alpha fluorescence, 24 h; activation: active compounds read high;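 further: cells pre-induced with doxycycline then dosed without doxycycline; series mostly up to about 56 µM; 0% = DMSO vehicle and 100% = reference activator; nearly all actives have a fitted effect of over 75% in size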
Summary of the method: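 NCI-H358 cells pre-induced 24 h with 10 ng/ml doxycycline for eGFP-delta133p53alpha, plated dox-free and exposed 24 h at 37C to titrated compounds. Fixed, Hoechst-stained; gated GFP peak intensity by laser scanning cytometry, normalized to DMSO (0%) and 57.5 uM 5-azacytidine (100%).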

[2] = target: Cellular tumor antigen p53 (Homo sapiens) (UniProt P04637); test: Primary qHTS for small molecule compounds that upregulate eGFP-tagged delta133p53alpha (in C-terminal) cells. (AID 2060324);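 further: 0% = DMSO wells and 100% = 57.5 µM 5-azacytidine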
Summary of the method: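 Doxycycline (100 ng/ml, 24 h) first induced the eGFP fusion in NCI-H358 C-terminal-tag cells. Washed-out cells then received titrated compounds for 24 h at 37 °C before paraformaldehyde fixation, Hoechst staining and cytometric GFP quantification.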

[3] = target: Aldehyde dehydrogenase, mitochondrial (Homo sapiens) (UniProt P05091); test: qHTS for Inhibitors of the Aldehyde Dehydrogenase Family (ALDH2) Validation screens (AID 2061302; active means well fitted inhibition curve with a large enough effect; title and protocol of this record describe different tests; further: potency means the concentration at half of the fitted maximal effect)
[4] = qHTS for Inhibitors of the Aldehyde Dehydrogenase Family (ALDH1A2, ALDH1A3, ALDH2, ALDH3A1) (AID 2061307); further: nearly all actives have a fitted effect of over 50% in size; on Potency: test system not described further here; potency means the concentration at half of the fitted maximal effect
[5] = target: Retinal dehydrogenase 2 (Homo sapiens) (UniProt O94788); test: qHTS for Inhibitors of the Aldehyde Dehydrogenase Family (ALDH1A2) Confirmation screens (AID 2061314); further: nearly all actives have a fitted effect of over 65% in size; further: potency means the concentration at half of the fitted maximal effect
[6] = target: Aldehyde dehydrogenase, mitochondrial (Homo sapiens) (UniProt P05091); test: qHTS for Inhibitors of the Aldehyde Dehydrogenase Family (ALDH2) Primary screen (AID 2061308);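 further: plate controls were vehicle for no effect and reference inhibitor for full effect; nearly all actives have a fitted effect of over 55% in size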
[7] = target: Retinaldehyde dehydrogenase 3 (Homo sapiens) (UniProt P47895); test: qHTS for Inhibitors of the Aldehyde Dehydrogenase Family (ALDH1A3) Validation screen (AID 2061312); further: nearly all actives have a fitted effect of over 45% in size; further: potency means the concentration at half of the fitted maximal effect
[8] = target: Retinaldehyde dehydrogenase 3 (Homo sapiens) (UniProt P47895); test: qHTS for Inhibitors of the Aldehyde Dehydrogenase Family (ALDH1A3) Primary screen (AID 2061315);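 further: plate controls were DMSO vehicle for no effect and reference inhibitor for full effect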
[9] = target: Retinaldehyde dehydrogenase 3 (Homo sapiens) (UniProt P47895); test: qHTS for Inhibitors of the Aldehyde Dehydrogenase Family (ALDH1A3) Confirmatory screens (AID 2061311); further: nearly all actives have a fitted effect of over 60% in size; further: potency means the concentration at half of the fitted maximal effect
[10] = target: Aldehyde dehydrogenase, mitochondrial (Homo sapiens) (UniProt P05091); test: qHTS for Inhibitors of the Aldehyde Dehydrogenase Family (ALDH2) Confirmatory screens (AID 2061303; active means well fitted inhibition curve with a large enough effect; title and protocol of this record describe different tests; further: nearly all actives have a fitted effect of over 45% in size; further: potency means the concentration at half of the fitted maximal effect)
[11] = target: Aldehyde dehydrogenase 1A1 (Homo sapiens) (UniProt P00352); test: qHTS for Inhibitors of the Aldehyde Dehydrogenase Family (ALDH1A1) Confirmatory screens (AID 2061316); further: potency means the concentration at half of the fitted maximal effect; nearly all actives have a fitted effect of over 65% in size
[12] = BET inhibitor-based combinations targeting novel dependencies in MECOM-rearranged (r) AML: OCI-AML3 cell line (AID 2202232); settings: Potency: OCI-AML3 viability; further: nearly all actives have a fitted effect of over 35% in size; further: potency means the concentration at half of the fitted maximal effect
Summary of the method: (§1)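 Each compound was tested at eleven concentrations on cells seeded at 500/well. After two days' incubation, ATP-based luminescence reported viability; responses relative to DMSO and blank wells yielded AUC and cell-line-centred Z-AUC.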

[13] = BET inhibitor-based combinations targeting novel dependencies in MECOM-rearranged (r) AML: HNT-34 cell line (AID 2202234); further: nearly all actives have a fitted effect of over 35% in size; further: potency means the concentration at half of the fitted maximal effect
Summary of the method: (§2)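 First, 500 cells per well were seeded; next, drugs were pinned as 11-point doses; then plates sat 48 hr in the incubator; finally CellTiter-Glo was added and luminescence read, with AUC and Z-AUC computed.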

[14] = BET inhibitor-based combinations targeting novel dependencies in MECOM-rearranged (r) AML: UCSD-AML1 cell line (AID 2202235);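 further: series mostly up to about 46 µM; plate controls were DMSO vehicle wells for no effect and blank wells for full effect; nearly all actives have a fitted effect of over 40% in size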
Summary of the method: as §2

[15] = BET inhibitor-based combinations targeting novel dependencies in MECOM-rearranged (r) AML: AML-191 cell line (AID 2202236; further: nearly all actives have a fitted effect of over 35% in size; further: potency means the concentration at half of the fitted maximal effect)
Summary of the method: as §1

[16] = BET inhibitor-based combinations targeting novel dependencies in MECOM-rearranged (r) AML: AML-194 cell line (AID 2202237;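 further: plate controls were vehicle wells for no effect and wells without cells for full effect; nearly all actives have a fitted effect of over 40% in size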)
Summary of the method: as §1

[17] = BET inhibitor-based combinations targeting novel dependencies in MECOM-rearranged (r) AML: SET-2 cell line (AID 2202231); settings: SET-2 AML cells viability, CellTiter-Glo luminescence, 48 h; viability: active compounds read low, series mostly up to about 46 µM;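 further: plate controls were DMSO treated cells for no effect and wells without cells for full effect; nearly all actives have a fitted effect of over 35% in size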
Summary of the method: as §1

[18] = BET inhibitor-based combinations targeting novel dependencies in MECOM-rearranged (r) AML: MV-4-11 cell line (AID 2202233); further: potency means the concentration at half of the fitted maximal effect; nearly all actives have a fitted effect of over 45% in size
Summary of the method: as §2

Sequence of Cellular tumor antigen p53 (Homo sapiens) (P04637 whole entry, looked up, the tested form may be a part): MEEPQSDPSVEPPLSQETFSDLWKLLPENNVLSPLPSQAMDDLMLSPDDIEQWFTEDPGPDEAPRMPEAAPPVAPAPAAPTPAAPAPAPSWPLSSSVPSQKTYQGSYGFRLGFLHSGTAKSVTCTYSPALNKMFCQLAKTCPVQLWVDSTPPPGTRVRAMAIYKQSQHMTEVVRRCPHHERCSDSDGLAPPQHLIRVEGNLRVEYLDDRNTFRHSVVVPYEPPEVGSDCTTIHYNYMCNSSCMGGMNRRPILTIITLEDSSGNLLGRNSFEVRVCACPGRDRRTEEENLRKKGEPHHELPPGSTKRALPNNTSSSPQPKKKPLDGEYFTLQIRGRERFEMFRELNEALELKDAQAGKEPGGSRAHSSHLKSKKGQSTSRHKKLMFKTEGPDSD

CN(C)C(=O)/N=N/C(=O)N(C)C
inactive: activation [1] -3.88% | Potency [2] | Potency [3] | Potency [4]
active: Potency [5] 12.7 µM

CCNc1nc2c(ncn2[C@H]2C[C@H](O)[C@@H](CO)O2)c(=O)[nH]1
inactive: activation [1] 9.4% and 5.67% | Potency [2] | Potency [3] | Potency [6] | Potency [7] | Potency [8]

COc1cc2c(CCNC(C)=O)c[nH]c2cc1Cl
inactive: activation [1] -18.2% | Potency [2] | Potency [3] | Potency [4] | Potency [9] | Potency [5]

CNC(=O)Oc1ccc2c(c1)[C@]1(C)CCN(C)[C@@H]1N2C
inactive: activation [1] -31.1% and -29.5% and 2.6% | Potency [2] | Potency [3] | Potency [7]
active: Potency [4] 8.96 µM

O=Nc1ccc2oc(=O)ccc2c1
inactive: activation [1] -33.9% | Potency [2]
active: Potency [3] 1.12 µM | Potency [10] 1.27 µM | Potency [9] 283 nM | Potency [11] 283 nM

O=C(/C=C/c1ccc(O)cc1)c1ccc(O)cc1O
active: Potency [4] 1.2 µM | Potency [9] 504 nM | Potency [11] 3180 nM | Potency [12] 14.8 µM | Potency [13] 9.34 µM | Potency [15] 26.3 µM
inactive: activation [1] -26.4% | Potency [2] | Potency [3] | Potency [10] | Potency [14]

CCCCN(CC)c1nc(C)nc2c1c(C)cn2-c1c(C)cc(C)cc1C
inactive: activation [1] 34.4% and -11% | Potency [2] | Potency [3] | Potency [4] | Potency [6] | Potency [8]
active: Potency [7] 1.26 µM and 12.6 µM

O=c1c(O)c(-c2cc(O)c(O)c(O)c2)oc2cc(O)cc(O)c12
inactive: activation [1] -9.12% and -2.85% | Potency [2] | Potency [3] | Potency [4] | Potency [5] | Potency [12] | Potency [13] | Potency [14] | Potency [15] | Potency [16]
active: Potency [9] 5650 nM

Oc1ccc(Cn2cc[nH]c2=S)cc1
inactive: activation [1] -47.8% | Potency [2] | Potency [3] | Potency [10] | Potency [5]

CCCN1C[C@H](CSC)C[C@@H]2c3cccc4[nH]cc(c34)C[C@H]21
inactive: activation [1] 7.67% and 9.97% | Potency [2] | Potency [3] | Potency [6] | Potency [8]

CCN(CC)CCCCNc1ncc2cc(-c3c(Cl)cccc3Cl)c(NC(=O)NC(C)(C)C)nc2n1
inactive: activation [1] -67.6% and 10% | Potency [2] | Potency [3] | Potency [6] | Potency [7] | Potency [8]

CC(C)(Sc1ccc(CCN(CCCCC2CCCCC2)C(=O)NC2CCCCC2)cc1)C(=O)O
inactive: activation [1] 26.5% and 1.67% and -32.7% | Potency [2] | Potency [3] | Potency [6] | Potency [7] | Potency [8] | viability [17] 118% | Potency [13] | Potency [14] | Potency [15] | Potency [16]

CC(C)(C(=O)O)c1ccc(C(O)CCCN2CCC(C(O)(c3ccccc3)c3ccccc3)CC2)cc1 (stereo not given)
inactive: activation [1] 1.67% and -7.64% and -17.3% | Potency [2] | Potency [3] | Potency [6] | Potency [7] | Potency [8]

C[N+]1(C)C2CC(OC(=O)[C@H](CO)c3ccccc3)CC1C1OC12 (stereo not given in full)
inactive: activation [1] 4.68% and -6.58% | Potency [2] | Potency [3] | Potency [7]

NC(=O)c1cn(Cc2c(F)cccc2F)nn1
inactive: activation [1] -12.6% and -6.02% | Potency [2] | Potency [3] | Potency [7]

Nc1ncnc2c1c(-c1ccc(Oc3ccccc3)cc1)cn2C1CCCC1
inactive: activation [1] -45.6% | Potency [2] | Potency [3] | Potency [6] | Potency [7] | Potency [8]

CN(C)CCCC1(c2ccc(F)cc2)OCc2cc(C#N)ccc21 (stereo not given)
inactive: activation [1] 2.08% and 5.36% and -45.1% | Potency [2] | Potency [3] | Potency [6] | Potency [7] | Potency [8]

Clc1ccc2c(c1)N=C(N1CCNCC1)c1ccccc1N2
inactive: activation [1] 11.7% and 30.8% | Potency [2] | Potency [3] | Potency [6] | Potency [7] | Potency [8]

CCN1CCC[C@H]1CNC(=O)c1cc(S(N)(=O)=O)ccc1OC
inactive: activation [1] -14.2% and 19% and 1.55% | Potency [2] | Potency [3] | Potency [6] | Potency [7] | Potency [8]

CN(C)CCC(c1ccccc1)c1ccccn1 (stereo not given)
inactive: activation [1] -2.82% and -9.55% and -25.6% | Potency [2] | Potency [3] | Potency [6] | Potency [7] | Potency [8]

CCN(CC)CCOCCOC(=O)C1(c2ccccc2)CCCC1
inactive: activation [1] -17.5% and -6.79% | Potency [2] | Potency [3] | Potency [7]

O=c1c2ccccc2nc2n1CCc1c-2[nH]c2ccccc12
inactive: activation [1] -0.328% and 11% and -19% | Potency [2] | Potency [3] | Potency [6] | Potency [7] | Potency [8]

O=C(Nc1ccc2c(c1)CCN(Cc1ncn[nH]1)C2)c1ccccc1-c1ccc(C(F)(F)F)cc1
active: Potency [18] 14.8 µM
inactive: activation [1] -9.63% and 4.33% | Potency [2] | Potency [3] | Potency [6] | Potency [7] | Potency [8] | viability [17] 96.3% | Potency [13] | Potency [14] | Potency [15] | Potency [16]
